Experimental data from PubChem BioAssay AID1159580 (chemical genetic matrix, 2015).
Out of some 5,500 compounds screened, about 2,000 (36%) were called active. Inconclusive results (about 18%) are left out. No stated cut-off is given here; in the data, active means normalized growth mostly below about 0.91 (no sharp cut-off); inconclusive means no clear call, values can overlap the other calls; inactive means mostly above about 0.92. The list shows a part of the results.

Test: chemical genetic growth profiling, strain panel (AID 1159580);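 further: tested at 20 µM; growth read once vehicle control cultures reached saturation at 30 °C; 1 = growth at the plate median or of vehicle wells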
Conditions: growth OD
[1] = S. cerevisiae deletion strains, locus YAL013W, strain DEP1, stronger effect = lower value
[2] = S. cerevisiae deletion strains, locus YDR150W, strain NUM1, stronger effect = lower value
[3] = S. cerevisiae deletion strains, locus YJL095W, strain BCK1, stronger effect = lower value
[4] = S. cerevisiae deletion strains, locus YMR307W, strain GAS1, stronger effect = lower value
[5] = S. cerevisiae deletion strains, locus YPL241C, strain CIN2, stronger effect = lower value
[6] = S. cerevisiae deletion strains, locus YAL040C, strain CLN3, stronger effect = lower value
[7] = S. cerevisiae deletion strains, locus YDR363W, strain ESC2, stronger effect = lower value
[8] = S. cerevisiae deletion strains, locus YER002W, strain NOP16, stronger effect = lower value
[9] = S. cerevisiae deletion strains, locus YNL175C, strain NOP13, stronger effect = lower value
[10] = S. cerevisiae deletion strains, locus YNL197C, strain WHI3, stronger effect = lower value
[11] = S. cerevisiae deletion strains, locus YNL224C, strain SQS1, stronger effect = lower value
[12] = S. cerevisiae deletion strains, locus YOR083W, strain WHI5 (second series), stronger effect = lower value

Measured: normalized growth

CC1(C)C(=O)[C@@H]2O[C@@H]2[C@@]2(C)C1CC(=O)[C@]1(C)C2CC[C@@]2(C)[C@H](c3ccoc3)OC(=O)[C@H]3O[C@]321 (some centres undefined)
inactive: [1] 0.99 | S. cerevisiae deletion strains, locus YBR021W, strain FUR4, stronger effect = lower value 1.04 | S. cerevisiae deletion strains, locus YBR229C, strain ROT2, stronger effect = lower value 0.984 | S. cerevisiae deletion strains, locus YCL029C, strain bik1, stronger effect = lower value 0.976 | S. cerevisiae deletion strains, locus YDL035C, strain GPR1, stronger effect = lower value 0.992 | S. cerevisiae deletion strains, locus YDL074C, strain BRE1, stronger effect = lower value 0.955 | S. cerevisiae deletion strains, locus YDL101C, strain DUN1, stronger effect = lower value 0.978 | S. cerevisiae deletion strains, locus YDL134C, strain PPH21, stronger effect = lower value 0.967 | S. cerevisiae deletion strains, locus YDL185W, strain tfp1, stronger effect = lower value 0.951 | S. cerevisiae deletion strains, locus YDL192W, strain arf1, stronger effect = lower value 0.979 | S. cerevisiae deletion strains, locus YDR101C, strain arx1, stronger effect = lower value 0.985 | [2] 0.991 | S. cerevisiae deletion strains, locus YDR162C, strain NBP2, stronger effect = lower value 0.943 | S. cerevisiae deletion strains, locus YDR318W, strain mcm21, stronger effect = lower value 0.984 | S. cerevisiae deletion strains, locus YDR388W, stronger effect = lower value 0.985 | S. cerevisiae deletion strains, locus YDR502C, strain sam2, stronger effect = lower value 0.969 | S. cerevisiae deletion strains, locus YEL061C, strain CIN8, stronger effect = lower value 0.994 | S. cerevisiae deletion strains, locus YER110C, stronger effect = lower value 0.98 | S. cerevisiae deletion strains, locus YER155C, strain BEM2, stronger effect = lower value 0.994 | S. cerevisiae deletion strains, locus YER167W, strain BCK2, stronger effect = lower value 0.991 | S. cerevisiae deletion strains, locus YGL078C, strain dbp3, stronger effect = lower value 0.966 | S. cerevisiae deletion strains, locus YGL086W, strain mad1, stronger effect = lower value 0.995 | S. cerevisiae deletion strains, locus YGL248W, strain PDE1, stronger effect = lower value 0.949 | S. cerevisiae deletion strains, locus YGR135W, strain pre9, stronger effect = lower value 0.968 | S. cerevisiae deletion strains, locus YGR252W, strain gcn5, stronger effect = lower value 0.962 | S. cerevisiae deletion strains, locus YHR079C, strain IRE1 (second series), stronger effect = lower value 0.987 | S. cerevisiae deletion strains, locus YHR094C, strain hxt1, stronger effect = lower value 0.981 | S. cerevisiae deletion strains, locus YHR129C, strain ARP1, stronger effect = lower value 0.988 | S. cerevisiae deletion strains, locus YHR200W, strain rpn10, stronger effect = lower value 0.988 | S. cerevisiae deletion strains, locus YIL066C, strain RNR3, stronger effect = lower value 0.987 | S. cerevisiae deletion strains, locus YIL073C, strain SPO22, stronger effect = lower value 0.96 | S. cerevisiae deletion strains, locus YIL125W, strain kgd1, stronger effect = lower value 0.943 | S. cerevisiae deletion strains, locus YIR030C, strain dcg1, stronger effect = lower value 0.975 | [3] 0.946 | S. cerevisiae deletion strains, locus YJL134W, strain LCB3, stronger effect = lower value 0.988 | S. cerevisiae deletion strains, locus YJL168C, strain set2, stronger effect = lower value 0.989 | S. cerevisiae deletion strains, locus YJL187C, strain SWE1 (second series), stronger effect = lower value 0.977 | S. cerevisiae deletion strains, locus YJR043C, strain POL32, stronger effect = lower value 0.991 | S. cerevisiae deletion strains, locus YKL009W, strain mrt4, stronger effect = lower value 0.971 | S. cerevisiae deletion strains, locus YKL068W, stronger effect = lower value 0.973 | S. cerevisiae deletion strains, locus YKL085W, strain MDH1 (second series), stronger effect = lower value 0.981 | S. cerevisiae deletion strains, locus YKL085W, strain MDH1, stronger effect = lower value 0.981 | S. cerevisiae deletion strains, locus YKR001C, strain vps1, stronger effect = lower value 0.957 | S. cerevisiae deletion strains, locus YLR039C, strain RIC1, stronger effect = lower value 0.951 | S. cerevisiae deletion strains, locus YLR058C, strain SHM2, stronger effect = lower value 0.988 | S. cerevisiae deletion strains, locus YLR102C, strain apc9, stronger effect = lower value 0.975 | S. cerevisiae deletion strains, locus YLR262C, strain YPT6, stronger effect = lower value 0.912 | S. cerevisiae deletion strains, locus YLR268W, strain sec22, stronger effect = lower value 0.997 | S. cerevisiae deletion strains, locus YLR330W, strain CHS5, stronger effect = lower value 0.99 | S. cerevisiae deletion strains, locus YLR342W, strain FKS1 (second series), stronger effect = lower value 1.03 | S. cerevisiae deletion strains, locus YLR371W, strain rom2, stronger effect = lower value 0.962 | S. cerevisiae deletion strains, locus YLR418C, strain cdc73, stronger effect = lower value 0.904 | S. cerevisiae deletion strains, locus YML016C, strain PPZ1, stronger effect = lower value 0.984 | S. cerevisiae deletion strains, locus YML032C, strain rad52, stronger effect = lower value 0.992 | S. cerevisiae deletion strains, locus YML124C, strain tub3, stronger effect = lower value 0.97 | S. cerevisiae deletion strains, locus YMR078C, strain ctf18, stronger effect = lower value 0.955 | S. cerevisiae deletion strains, locus YMR223W, strain ubp8, stronger effect = lower value 0.973 | [4] 1.05 | S. cerevisiae deletion strains, locus YNL067W, strain RPL9B, stronger effect = lower value 0.957 | S. cerevisiae deletion strains, locus YNL233W, strain BNI4, stronger effect = lower value 0.964 | S. cerevisiae deletion strains, locus YNL250W, strain rad50, stronger effect = lower value 0.96 | S. cerevisiae deletion strains, locus YNL271C, strain bni1, stronger effect = lower value 0.973 | S. cerevisiae deletion strains, locus YNL298W, strain CLA4, stronger effect = lower value 0.967 | S. cerevisiae deletion strains, locus YNL307C, strain MCK1, stronger effect = lower value 0.982 | S. cerevisiae deletion strains, locus YNR052C, strain pop2, stronger effect = lower value 0.977 | S. cerevisiae deletion strains, locus YOL006C, strain TOP1, stronger effect = lower value 0.895 | S. cerevisiae deletion strains, locus YOL012C, strain htz1 0.769 | S. cerevisiae deletion strains, locus YOL147C, strain pex11, stronger effect = lower value 0.988 | S. cerevisiae deletion strains, locus YOR061W, strain CKA2, stronger effect = lower value 0.977 | S. cerevisiae deletion strains, locus YOR069W, strain VPS5, stronger effect = lower value 0.985 | S. cerevisiae deletion strains, locus YOR136W, strain idh2, stronger effect = lower value 0.995 | S. cerevisiae deletion strains, locus YOR144C, strain elg1, stronger effect = lower value 0.983 | S. cerevisiae deletion strains, locus YOR184W, strain ser1, stronger effect = lower value 0.982 | S. cerevisiae deletion strains, locus YOR316C, strain cot1, stronger effect = lower value 0.973 | [5] 0.977 | S. cerevisiae deletion strains, locus YPR119W, strain clb2, stronger effect = lower value 0.986 | S. cerevisiae deletion strains, locus YPR141C, strain kar3, stronger effect = lower value 0.964 | S. cerevisiae deletion strains, locus YPR163C, strain tif3, stronger effect = lower value 0.995 | S. cerevisiae deletion strains, locus YPR167C, strain met16, stronger effect = lower value 0.985 | S. cerevisiae deletion strains, strain wtn01, stronger effect = lower value 0.978 | S. cerevisiae strains, strain wild type, stronger effect = lower value 1.01

Cc1nc(N=Nc2ccc(S(=O)(=O)O)cc2S(=O)(=O)O)c(COP(=O)(O)O)c(C=O)c1O
inactive: [6] 1 | S. cerevisiae deletion strains, locus YCL061C, strain MRC1 (second series), stronger effect = lower value 1 | [2] 1.01 | [7] 1.01 | [8] 0.993 | S. cerevisiae deletion strains, locus YGR229C, strain SMI1, stronger effect = lower value 1.02 | [4] 0.998 | S. cerevisiae deletion strains, locus YNL128W, strain TEP1, stronger effect = lower value 1.02 | [9] 1 | [10] 1.01 | [11] 1.01 | [12] 1.01 | S. cerevisiae deletion strains, locus YPL055C, strain LGE1, stronger effect = lower value 1 | [5] 0.997

CC(C)C1C2CCC(C2)C1N (centres undefined)
inactive: [1] 1.01 | [6] 0.976 | [2] 0.985 | [7] 1.02 | [8] 1 | S. cerevisiae deletion strains, locus YGR078C, strain PAC10, stronger effect = lower value 1.02 | S. cerevisiae deletion strains, locus YNL153C, strain GIM3, stronger effect = lower value 1.03 | [9] 1.02 | [10] 1 | [11] 1.03 | [12] 1.01

O1[As]2O[As]3O[As]1O[As](O2)O3
inactive: S. cerevisiae deletion strains, locus YHR030C, strain SLT2, stronger effect = lower value 0.959 | S. cerevisiae deletion strains, locus YHR079C, strain IRE1, stronger effect = lower value 0.974 | [3] 0.983 | S. cerevisiae deletion strains, locus YJR066W, strain TOR1, stronger effect = lower value 0.961 | S. cerevisiae deletion strains, locus YLR113W, strain HOG1, stronger effect = lower value 1.05 | S. cerevisiae deletion strains, locus YNL183C, strain NPR1, stronger effect = lower value 0.927 | S. cerevisiae deletion strains, locus YOR231W, strain MKK1, stronger effect = lower value 0.973 | S. cerevisiae deletion strains, locus YPL256C, strain CLN2, stronger effect = lower value 0.98
